High-throughput results deposited in PubChem by National Center for Advancing Translational Sciences (NCATS).
GLP1R ag: qHTS of GLP-1 Receptor Agonists | Glucagon-like peptide 1 receptor (Homo sapiens), P43220 | AID 624172, 2012 | HEK293 GLP-1R CRE-luciferase, luminescence, 4-6 h; cells express a hypersensitive GLP-1R form | hit rate 0.007% among 380,000 | Potency, µM (titrated, usually from 45.6 µM), without a hit: at the highest dose activation, actives largely listed as activators; note: potency is the fitted concentration of half-maximal effect; % of control where 0% means no effect
PTHR1 ag: qHTS for PTHR1 Agonists: Primary Screen; Parathyroid hormone/parathyroid hormone-related peptide receptor (Homo sapiens), Q03431; HEK293 GP2 PTHR1 cells, GloSensor cAMP luminescence, 1 h; hit rate 0.075% among 410,000; Potency, µM (doses to about 115 µM), for the others: at the top dose activation, actives largely listed as activators; note: potency is the fitted concentration of half-maximal effect; nearly all actives have a fitted effect of over 55% in size
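HEK-293-derived GP2 cells expressing PTHR1 and a GloSensor cAMP reporter, 3,000/well, plated overnight, given luciferin plus IBMX (each 0.5 mM as added) for 1 h at 37 °C, then compound for 1 h at 37 °C. Luminescence was read after 15 min at room temperature.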
TSHR antagonist: Antagonists of the Thyroid Stimulating Hormone Receptor: HTS campaign; Thyrotropin receptor (Homo sapiens), P16473; TSHR-expressing cells, TSH-stimulated cAMP HTRF, 2 h; hits give low values; activity change, negative = inhibition, % at 11.5 µM; hit rate 0.2% among 330,000; AID 504810, 2011;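 active = activity change below a set negative limit, meaning inhibition stronger than a set level, cut at about -70% in these data; inconclusive = activity change between two set negative limits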; note: % is set by controls: 0 for no effect and ±100 for the full control effect
Target sequence (P16473 whole entry, looked up): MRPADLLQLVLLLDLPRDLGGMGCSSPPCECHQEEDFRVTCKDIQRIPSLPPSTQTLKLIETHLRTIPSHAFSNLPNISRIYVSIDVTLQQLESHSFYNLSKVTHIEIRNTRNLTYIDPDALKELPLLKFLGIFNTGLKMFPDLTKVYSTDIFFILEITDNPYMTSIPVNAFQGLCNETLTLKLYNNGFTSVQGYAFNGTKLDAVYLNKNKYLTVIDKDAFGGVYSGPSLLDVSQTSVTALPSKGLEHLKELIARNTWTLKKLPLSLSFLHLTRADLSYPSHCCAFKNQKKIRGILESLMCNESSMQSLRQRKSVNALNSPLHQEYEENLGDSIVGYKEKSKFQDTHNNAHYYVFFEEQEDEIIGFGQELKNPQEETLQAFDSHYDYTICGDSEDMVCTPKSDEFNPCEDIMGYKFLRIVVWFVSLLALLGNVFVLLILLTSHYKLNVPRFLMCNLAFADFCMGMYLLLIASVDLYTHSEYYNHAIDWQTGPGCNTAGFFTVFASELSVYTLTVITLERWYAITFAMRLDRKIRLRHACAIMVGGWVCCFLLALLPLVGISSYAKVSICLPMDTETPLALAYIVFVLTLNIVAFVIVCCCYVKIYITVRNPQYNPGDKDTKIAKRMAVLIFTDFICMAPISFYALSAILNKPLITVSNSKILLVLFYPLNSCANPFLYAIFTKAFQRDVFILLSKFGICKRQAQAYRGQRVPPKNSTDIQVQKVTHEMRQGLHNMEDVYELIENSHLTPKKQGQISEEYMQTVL
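Freshly harvested TSHR cells receive pin-tooled compound, then EC80 TSH at 4nM final. After 2 hours at 37 deg C, antibody in lysis buffer and cAMP-d2 are added; 30 minutes at ambient temperature precede the HTRF read.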
GLP1R inv ag: qHTS of GLP-1 Receptor Inverse Agonists (Inhibition Mode) | Potency, µM (highest dose often 38.3 µM), for the others: top-dose activity change, negative = inhibition, hits mostly inhibitors | HEK293 GLP-1R CRE-luciferase, luminescence, 24 h; GLP-1R form is constitutively active | AID 624417, 2012 | Glucagon-like peptide 1 receptor (Homo sapiens), P43220 | hit rate 1.6% among 410,000; note: potency is the fitted concentration of half-maximal effect; % is set by controls: 0 for no effect and ±100 for the full control effect; nearly all actives have a fitted effect of over 55% in size
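Inverse agonism was detected as reduced cAMP-driven luciferase luminescence after 24 h compound treatment. The cells were HEK293 clones expressing constitutively active human GLP-1R with the reporter. Reporter-only and GPR119 cell lines served as counterscreen controls.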
HEK293 tox: qHTS of GLP-1 Receptor Inverse Agonists: Cytotox Screen; Potency, µM (series often up to 38.3 µM), for inactives: top-dose activity change, negative = inhibition, most hits filed as inhibitors; HEK293 cAMP-luciferase reporter cells, luminescence, 24 h; AID 624418, 2012; hit rate 0.13% among 410,000;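 note: loss of luciferase light is scored as toxicity; potency is the fitted concentration of half-maximal effect; % is set by controls: 0 for no effect and ±100 for the full control effect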
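MLSMR compounds, 24 hr on cells at 37 deg C/5% CO2; luminescence after luciferase reagent (12 min RT). Inhibition counted as the undesired cytotoxic outcome.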
* hit, by the source's call; i = inactive; ? = inconclusive; . = not tested or not shown; ! = not active in a repeat; [ ] = remark or other dose. Most compounds without a hit are left out; they make up all but 1.8% or so of the library. Unless noted, calls come from the whole dose curve; as a rule, active = well fitted curve in the direction sought with a large enough effect; inconclusive = small, poorly fitted or top-dose-only effect, or another doubt; inactive = no such curve, though single readings can be large; an effect the other way counts as inactive or inconclusive.

SMILES	GLP1R ag	PTHR1 ag	TSHR antagonist	GLP1R inv ag	HEK293 tox
CCc1ccc(NCc2cc3cc4c(cc3n(CC(=O)Nc3ccccc3OC)c2=O)OCCO4)cc1	15%	-4%	.	18%	4%
CCN1CCN(c2ccc(N3CCN(S(=O)(=O)c4ccc(C)c([N+](=O)[O-])c4)CC3)nn2)CC1	-2%	-25%	-4	1.6µM*	-7%
CC(=O)CSc1nc(-c2ccccc2)[nH]c1S(=O)(=O)c1ccc(C)cc1	.	i	.	14%	0%
CCN(CC)c1ccc(/C=N/N(c2ccccc2)c2ccccc2)c(O)c1	-2%	-36%	-3	6.3µM*	22%
O=[N+]([O-])c1cc(S(=O)(=O)N2CCCCCC2)ccc1Cl	-6%	-45%	16	?	11µM*
C(=C\c1ccccc1)/CSc1nnc(-c2ccccc2)n1Cc1ccco1	7%	-25%	4	7.1µM*	-30%
CCC(CCCO)CCC[C@H](C)CCC1OCCO1 (some centres undefined)	-3%	-2%	-15	8.9µM*	17%
Cc1cc(Cl)ccc1OCCCC(=O)N1CCN(S(=O)(=O)c2ccccc2)CC1	3%	i	-18	10µM*	-21%
O=C(CC1N=C2c3ccccc3N=C(SCC(=O)Nc3ccccc3F)N2C1=O)NCc1ccc2c(c1)OCO2 (centres undefined)	.	-16%	.	0%	-14%
O=C(NC12CC3CC(CC(C3)C1)C2)c1ccccc1O	3%	-9%[57.5 µM]	27	5.6µM*	-16%
CC(C)c1ccc(NS(=O)(=O)c2ccc3[nH]cc(C(=O)NC4CCCCC4)c(=O)c3c2)cc1	.	i	.	?	-22%
CCN(CC)C(=O)c1c(-c2ccccc2)c(-c2ccccc2)nn(C)c1=O	.	i	.	-5%	-1%
CC1(C)C([N+](=O)[O-])C(c2ccc(Cl)cc2)NC(c2ccc(Cl)cc2)C1[N+](=O)[O-] (centres undefined)	-5%	-16%	4	10µM*	38%
CCOc1ccc(-n2c(SCC(=O)N3CCCc4ccccc43)nc3c([nH]c4ccccc43)c2=O)cc1	-1%	-2%	.	-4%	-15%
COc1cccc(/C=C/c2ccc3cccc(O)c3n2)c1OC	23%	-79%	-7	?	?
COCCCNC(=O)c1cccc2c(-c3ccc(OC)cc3C)coc12	0%	-59%	.	?	-9%
CCOC(=O)c1c(C)c(C(=O)NCc2ccc(Cl)cc2)c(C)n1C	1%	4%	.	-1%	5%
COc1ccccc1-c1cc(NC(=O)COc2ccc(C)c(C)c2)n(-c2ccccc2)n1	.	i	.	16%	9%
COC(=O)[C@]1(C)CCC[C@@]2(C)C3CC[C@]4(OC(C)=O)C[C@@]3(CCC21)CC4=O (some centres undefined)	18%	i	-6	-18%	18%
CCCCN(c1ccccc1)c1ncnc2c1cnn2-c1ccc(Cl)cc1	.	-16%	.	?	1%
COc1ccc(-c2cccc(NC(=O)c3ccco3)c2)nn1	1%	-5%	-2	-4%	2%
CC(C)(C)c1ccc(/C=N/OCC(=O)NCc2ccccc2)cc1	15%	-9%	-2	8.9µM*	20%
Cc1ccc(-n2nnnc2SCC(=O)NC2CCCc3ccccc32)cc1 (centres undefined)	-1%	-10%	4	10µM*	-7%
O=C1CC(c2ccc3c(c2)OCCO3)Oc2ccccc21 (centres undefined)	2%	-17%	2	?	-5%
CNCCC1Sc2ccccc2Oc2ccccc21 (centres undefined)	13%	i	6	10µM*	3%
SMILES	GLP1R ag	PTHR1 ag	TSHR antagonist	GLP1R inv ag	HEK293 tox
CCOC(=O)c1cc(-c2ccccc2)n(-c2cccc(C(=O)Nc3cccc(C(C)=O)c3)c2)c1C	.	-40%	.	5.6µM*	-26%
CCOc1cc(C)c(Cl)cc1S(=O)(=O)NC1CC(C)(C)NC(C)(C)C1	-4%	-15%	13	?	-10%
Cc1ccc2ncc(C(=O)c3ccc(C)c(C)c3)c(S(=O)(=O)c3ccc(F)cc3)c2c1	.	-24%	.	13µM*	-17%
COc1ccc(Cl)cc1NC(=O)C(C)N1Cc2ccccc2C1=O (centres undefined)	.	i	.	-11%	-8%
Cc1ccc(-c2ccc(/C=N/NC(=O)Cc3nnc(N)s3)o2)cc1Cl	2%	-2%	-7	?	-2%
OC(c1ccccc1)(c1nc(/C=C/c2ccc(C(F)(F)F)cc2)cs1)C(F)(F)F (centres undefined)	-2%	-6%	.	7.9µM*	?
CCOC(=O)c1cnc2c(C)c(Cl)ccc2c1N1CCN(CC)CC1	14%	i	10	7.9µM*	19%
Cn1cc(-c2cc3n(n2)CCC(=O)N3CC(=O)O)c2ccccc21	.	i	.	3%	-13%
O=C(CSc1nccn1-c1ccc(Cl)cc1)Nc1cccc2ccccc12	.	-71%	.	?	-14%
O=C(Nc1cc(C(F)(F)F)ccc1Cl)C(Sc1ccccn1)c1ccccc1 (centres undefined)	-6%	-11%	-2	8.9µM*	11%
CCCC(=O)OC/C(O)=C(\C#N)c1nc2ccccc2[nH]1	8%	-8%	-8	?	10µM*
CCCCCCCCCCCCCCCC[n+]1cccc2ccccc21	-18%	-7%	-4	?	?
CCOC(=O)c1ccccc1NC(=O)Cn1nnc2sc3c(c2c1=O)CCCC3	.	i	.	12%	1%
COc1ccc(C(CC(=O)N2CCOCC2)c2c(OC)cc(OC)c3c(-c4ccccc4)cc(=O)oc23)cc1 (centres undefined)	-5%	-25%	-82*	60%	-2%
CCC(C)NS(=O)(=O)c1ccc(N2CCCCS2(=O)=O)cc1 (centres undefined)	.	-51%	.	-9%	-2%
COCCn1c(SCC(=O)c2ccccc2)nc2cc(C(=O)NC3CCCC3)ccc2c1=O	.	-14%	.	6%	4%
Cc1ccc(-c2cc(C(=O)Nc3ccc(S(=O)(=O)N4CC(C)OC(C)C4)cc3)[nH]n2)c(O)c1 (centres undefined)	6%	-38%	1	1.1µM*	-13%
CC(C)c1ccc(NC2CCCN(C(=O)CCN3CCCC3=O)C2)cc1 (centres undefined)	-2%	i	0	-18%	6%
OCCN(CCO)c1ccc(C(c2ccccc2Cl)c2ccc(N(CCO)CCO)cc2Cl)c(Cl)c1	-5%	-10%	-20	5µM*	?
CCN(CC)Cc1cc(Nc2ccnc3cc(Cl)ccc23)ccc1O	0%	-15%	5	11µM*!	?
O=C(NNc1ccc([N+](=O)[O-])cc1[N+](=O)[O-])c1ccco1	-2%	-17%	-11	-18%	10µM*
O=[N+]([O-])c1ccc(N/N=C2\CC3CC=CC23)c([N+](=O)[O-])c1 (centres undefined)	17%	-40%	21	-10%	6%
CNc1sc(C(=O)c2ccc(F)cc2)c(N)c1-c1nc2ccccc2s1	10%	-5%[57.5 µM]	-10	0%	11µM*
CCN(CC)CCCNC(=O)C(C)Sc1nc(-c2ccccc2)cc(C(F)(F)F)n1 (centres undefined)	9%	i	7	2.8µM*	2%
CC(C)(C)c1ccc(-c2nnc(-c3ccccc3NC(=O)c3ccc(F)cc3F)o2)cc1	2%	23%	.	1%	6%
